Bioassay records from PubChem.
HT1080NT lethal: kills 2HG-producing HT-1080-NT fibrosarcoma cells; Potency, µM (series often up to 46.1 µM), without a hit: at the highest dose activity, negative = less viability, actives largely listed as cytotoxic; HT-1080-NT fibrosarcoma viability, CellTiter-Glo ATP luminescence, 48 h; AID 686970; 360,000 tested, 1.6% active;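 note: NT is the 2HG producing partner of a matched IDH1 knockdown line; potency is the fitted concentration of half-maximal effect; 0% = DMSO-treated cells and -100% = media-only wells without cells; nearly all actives have a fitted effect of over 55% in size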
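Luminescent CellTiter-Glo readout after 48 hours of compound exposure at 37 degrees C defined viability of HT-1080-NT cells. Activity was normalized to DMSO wells and cell-free media wells; concentration-response curves were fitted and assigned curve classes.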
DT40 TDP1 CPT: DT40-hTDP1 cell growth loss with CPT; Potency, µM (doses to about 46.2 µM), for the others: at the top dose activity change, negative = growth inhibition, usual class: inhibitors; 420,000 tested, 12% active; chicken DT40 Tdp1-/-;hTDP1 cells + 20 nM CPT, ATP luminescence, 48 h; AID 686979; note: potency is the fitted concentration of half-maximal effect; nearly all actives have a fitted effect of over 55% in size
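Chicken DT40 Tdp1-/- cells complemented with human TDP1, 400 cells/well, exposed to compounds plus 20 nM camptothecin for at least 48 h at 37 C; viability read as ATP content by CellTiter-Glo luminescence.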
DT40 TDP1 no CPT: qHTS for Inhibitors of human tyrosyl-DNA phosphodiesterase 1 (TDP1): qHTS in cells in absence of CPT | DT40 Tdp1-/- hTDP1 cells, no CPT, ATP luminescence, 48 h | Potency, µM (top dose mostly 46.2 µM), for the others: at the highest dose activity change, negative = growth inhibition, most hits filed as inhibitors | 420,000 tested, 15% active | AID 686978, 2013; note: potency is the fitted concentration of half-maximal effect; nearly all actives have a fitted effect of over 55% in size
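A cellular qHTS used chicken DT40 cells lacking endogenous Tdp1 but carrying stably transfected human TDP1. Compounds were applied without camptothecin, and cell growth kinetics were judged by ATP-dependent luminescence after ≥48 hr.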
12-LOX inh: inhibitors of human 12S-lipoxygenase ALOX12. P18054. purified 12hLO, xylenol orange hydroperoxide absorbance. Potency, µM (highest dose often 108 µM), for inactives: at the highest dose activity change, negative = inhibition, hits mostly inhibitors. 580,000 tested, 1.1% active; note: potency is the fitted concentration of half-maximal effect
Target sequence (P18054 whole entry, looked up): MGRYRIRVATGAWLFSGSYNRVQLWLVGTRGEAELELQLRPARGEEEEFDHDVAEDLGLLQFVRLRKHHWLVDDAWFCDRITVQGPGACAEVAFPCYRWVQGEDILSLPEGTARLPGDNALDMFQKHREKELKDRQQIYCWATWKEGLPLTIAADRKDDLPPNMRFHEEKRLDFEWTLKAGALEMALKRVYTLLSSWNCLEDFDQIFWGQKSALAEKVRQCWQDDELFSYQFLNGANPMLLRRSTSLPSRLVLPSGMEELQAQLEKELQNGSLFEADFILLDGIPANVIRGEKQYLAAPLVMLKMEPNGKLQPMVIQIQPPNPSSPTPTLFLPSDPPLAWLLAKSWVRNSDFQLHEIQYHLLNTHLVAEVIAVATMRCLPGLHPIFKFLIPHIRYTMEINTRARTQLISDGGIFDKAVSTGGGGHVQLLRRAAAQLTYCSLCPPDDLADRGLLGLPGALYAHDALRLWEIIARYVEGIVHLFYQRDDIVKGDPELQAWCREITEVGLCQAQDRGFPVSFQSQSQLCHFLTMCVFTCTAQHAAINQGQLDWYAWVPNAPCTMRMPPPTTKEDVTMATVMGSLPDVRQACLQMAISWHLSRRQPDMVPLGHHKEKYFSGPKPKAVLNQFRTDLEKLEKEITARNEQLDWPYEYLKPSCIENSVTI
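Hydroperoxide product was detected by ferrous iron/xylenol orange as the 573 to 405 nm absorbance ratio. Arachidonic acid at 40 uM (final) was turned over for 30 min at room temperature by 150 nM human 12hLO, pH 7.0 Hepes buffer, after 15 min compound preincubation.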
HT1080 IDH1KD tx: toxicity to HT-1080 IDH1 knockdown cells (counter line) | HT-1080 IDH1 knockdown viability, ATP luminescence, 48 h | Potency, µM (doses to about 46.1 µM), for inactives: at the top dose activity, negative = toxicity, actives largely listed as cytotoxic | 360,000 tested, 2% active;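 note: potency is the fitted concentration of half-maximal effect; 0% = DMSO wells and -100% = cell-free medium wells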
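HT-1080-IDH1KD cells (IDH1 knocked down), 750/well in RPMI with 5% FBS, treated with compound 48 h at 37 degrees C. Viability by CellTiter-Glo luminescence, normalised to DMSO and no-cell wells; concentration-response curves classed.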
IL-1B inflam inh: blocks inflammasome-driven IL-1 beta release; THP-1 LPS/ATP IL-1B secretion, AlphaLISA, 16 h; active compounds read low; activity change, % at 57.5 µM; 360,000 tested, 4.7% active; AID 743279; in the data active = activity change below about -50%; inconclusive = mostly about -30% to -49%
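Secreted IL-1B measured by AlphaLISA bead assay after 16 h compound exposure of THP-1 cells; compounds (final up to 57.5 uM) added 1 h before LPS (250 ng/mL) and ATP (1.25 mM) stimulation; lower signal means less secretion.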
Active calls of the source: *; ? = inconclusive; . = not tested or not shown; [ ] = dose if it differs, or a comment. Shown is part of a subset that was picked to be rich in hits. Unless noted, calls come from the whole dose curve; as a rule, active = well fitted curve in the direction sought with a large enough effect; inconclusive = small, poorly fitted or top-dose-only effect, or another doubt; inactive = no such curve, though single readings can be large; an effect the other way counts as inactive or inconclusive. Unless noted, % is set by controls: 0 for no effect and ±100 for the full control effect.

SMILES	HT1080NT lethal	DT40 TDP1 CPT	DT40 TDP1 no CPT	12-LOX inh	HT1080 IDH1KD tx	IL-1B inflam inh
COc1ccccc1NC(=O)CSc1nc2nccnc2c(=O)n1CCc1c[nH]c2ccccc12	.	18µM*	15µM*	-10%	.	.
COc1cc(C(=O)N(C(C)C)C2CCCCC2)cc(OC)c1OC	2%	12µM*	10µM*	-14%	2%	21
CC(=O)c1ccc(OCC(=O)c2cc(C)n(-c3ccc4c(c3)OCO4)c2C)cc1	2%	23µM*	10µM*	0%	?	-3
Cn1[nH]c(-c2ccccc2)c(/C=N/O)c1=O	1%	?	16µM*	0%	16%	0
CCCCn1c(-c2ccc(Br)cc2F)nc2c1c(=O)[nH]c(=O)n2CC(C)C	?	21µM*	23µM*	?	-24%	-68*
COc1cccc(C(=O)OCc2nc3ccccc3o2)c1O	.	.	.	1%	.	.
NC(=O)CCC(NC(=O)C1(c2ccccc2)CCCC1)C(N)=O (centres undefined)	.	.	.	2%	.	.
Cc1csc2nc(CNS(=O)(=O)c3ccc4c(c3)CCCC4)cn12	8%	?	9.2µM*	28%	7%	19
COc1ccc(CN2C(=O)CCC2(C)c2nnnn2-c2c(C)cccc2C)cc1OC (centres undefined)	8%	16µM*	18µM*	-28%	2%	0
CCOc1cc(C2C(C#N)=C(N)OC(C)=C2C(C)=O)cc(Br)c1O (centres undefined)	10%	-9%	-15%	?	12%	17
CCCc1cc(NCCOCCO)n2c(nc3ccccc32)c1C#N	-8%	?	12µM*	-2%	-7%	5
CC(=O)N/C(=C/c1ccccc1)c1sc2ccccc2[n+]1CCCCI	.	20µM*	11µM*	.	.	.
O=C(C1CCCN(Cc2cccc3ccccc23)C1)N1CCCCC1 (centres undefined)	.	.	.	0.45µM*	.	.
CN(CCCNC(=O)c1cn(C)c2ccc(S(=O)(=O)N(C)C)cc2c1=O)c1ccccc1	0%	18µM*	?	-2%	7%	11
N#Cc1ccc(Oc2cccc(C(=O)OCC(=O)c3ccccc3)c2)cc1C#N	.	.	.	-23%	.	.
CCn1c(=O)c2sccc2n2c(CCCC(=O)Nc3ccc(C)cc3)nnc12	.	?	?	-14%	.	.
Cc1cccc(-n2c(SCc3cc(=O)n4ccsc4n3)nc3ccccc32)c1	-22%	13µM*	16µM*	-3%	-14%	-2
C[C@@H]1CN([C@H](C)CO)C(=O)c2c(c3ccccc3n2C)-c2ccccc2CO[C@H]1CN(C)Cc1ccccc1	?	?	?	-19%	?	?
N=c1c(-c2nc3ccccc3[nH]2)cc(C(=O)c2cccs2)nn1-c1ccccc1	4%	29µM*	23µM*	.	8%	-27
N#C/C(=C\c1c(F)cccc1Cl)C(=O)NC1CC1	-22%	?	?	?	-12%	-74*
C=CCNC(=O)c1ccc(-c2nnc3ccc(NC(=O)C4CCC4)cn23)cc1	.	.	.	22%	.	.
Fc1ccc(CN2CCN(c3ncnc4scc(-c5ccc(F)cc5)c34)CC2)cc1	?	16µM*	23µM*	-6%	?	0
CC(=O)C1=C(O)C=C2Oc3c(C(C)=O)c(O)c(C)c(O)c3C2(C)C1=O (centres undefined)	.	-5%[9.04 µM]	10%[9.04 µM]	?	.	.
Cc1cccc(C)c1NC(=O)C(c1cccc2ccccc12)n1c(=O)c(-c2cc3ccccc3[nH]2)nc2ccccc21 (centres undefined)	-10%	13µM*	9.2µM*	-13%	-8%	54
Cc1ccc(Cl)cc1NC(=O)C1CCCN1S(=O)(=O)c1ccc(-c2ccc(=O)[nH]n2)s1 (centres undefined)	-22%	-25%	15µM*	-8%	?	-77*
SMILES	HT1080NT lethal	DT40 TDP1 CPT	DT40 TDP1 no CPT	12-LOX inh	HT1080 IDH1KD tx	IL-1B inflam inh
COc1ccc(-c2nc(C#N)c(N3CCCCC3)o2)cc1OC	.	.	.	6%	.	.
CC(C)C(NC(=O)c1ccc(Cl)cc1)C(C)C	.	.	.	-33%	.	.
COc1ccccc1N/C(=N/S(=O)(=O)c1ccc(C)cc1)c1ccc(Cl)cc1	-2%	16µM*	?	-14%	-6%	-25
CSCC1OC(n2cnc3c(N)ncnc32)C(O)C1O (centres undefined)	.	.	.	13%	.	.
CC(C)N(CC(O)COCc1ccccc1Cl)CC(O)COc1cccc2ccccc12 (centres undefined)	.	.	.	-51%	.	.
Cc1ccc(F)cc1C(=O)N1CCCC(c2cc(C(=O)Nc3ccccc3Cl)no2)C1 (centres undefined)	?	?	21µM*	-15%	-70%	23
CCOc1ccccc1CN1CCCCCCNC(=O)CC1c1ccccc1 (centres undefined)	.	.	.	10%	.	.
CC1(C(=O)NS(=O)(=O)C2CC2)CCN(C(=O)c2cc(F)cc(F)c2)C1 (centres undefined)	23%	6%	8%	13%	4%	12
O=C(COC(=O)c1ccc(S(=O)(=O)N2CCCCCC2)cc1)Nc1ccc(Cl)cn1	.	.	.	-12%	.	.
Cc1ccc(C(=O)c2cnc3ccccc3c2-c2ccccc2)cc1	-11%	?	23µM*	-18%	-18%	-10
